# A selection: hits, their analogues and other compounds. The true share with any hit is near 2.3%.
# GRP78 ERSR act: ER stress response induction in glioma; AID 602332; U87-MG GRP78 promoter luciferase reporter, 16 h; Potency, µM, without a hit: at the top dose activation, actives largely listed as activators; actives 0.02% (n = 420,000); note: series mostly up to about 76 µM; % of control where 0% means no effect; nearly all actives have a fitted effect of over 35% in size
#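 Stably transfected U87-MG glioma cells carrying a GRP78-based luciferase sensor; 16 h compound incubation. Luminescence end-point read 10 min after Bright-Glo addition at room temperature.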
# PTHR1 ag: agonists of human PTHR1 parathyroid hormone receptor; Q03431; actives 0.075% (n = 410,000); AID 743266; Potency, µM (highest dose often 115 µM), inactives show at the top dose activation, most hits filed as activators; HEK293 GP2 PTHR1 cells, GloSensor cAMP luminescence, 1 h; note: nearly all actives have a fitted effect of over 55% in size
#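 HEK-293-derived GP2 cells expressing PTHR1 and a GloSensor cAMP reporter, 3,000/well, plated overnight, given luciferin plus IBMX (each 0.5 mM as added) for 1 h at 37 °C, then compound for 1 h at 37 °C. Luminescence was read after 15 min at room temperature.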
# GLS inhibitor: glutaminase GLS (human) inhibition | O94925 | GLS enzymatic activity, qHTS titration | Potency, µM (doses to about 45.5 µM), inactives show top-dose activity change, negative = inhibition, most hits filed as inhibitors | actives 0.21% (n = 410,000); note: % is set by controls: 0 for no effect and ±100 for the full control effect
# Target sequence (O94925 whole entry, looked up): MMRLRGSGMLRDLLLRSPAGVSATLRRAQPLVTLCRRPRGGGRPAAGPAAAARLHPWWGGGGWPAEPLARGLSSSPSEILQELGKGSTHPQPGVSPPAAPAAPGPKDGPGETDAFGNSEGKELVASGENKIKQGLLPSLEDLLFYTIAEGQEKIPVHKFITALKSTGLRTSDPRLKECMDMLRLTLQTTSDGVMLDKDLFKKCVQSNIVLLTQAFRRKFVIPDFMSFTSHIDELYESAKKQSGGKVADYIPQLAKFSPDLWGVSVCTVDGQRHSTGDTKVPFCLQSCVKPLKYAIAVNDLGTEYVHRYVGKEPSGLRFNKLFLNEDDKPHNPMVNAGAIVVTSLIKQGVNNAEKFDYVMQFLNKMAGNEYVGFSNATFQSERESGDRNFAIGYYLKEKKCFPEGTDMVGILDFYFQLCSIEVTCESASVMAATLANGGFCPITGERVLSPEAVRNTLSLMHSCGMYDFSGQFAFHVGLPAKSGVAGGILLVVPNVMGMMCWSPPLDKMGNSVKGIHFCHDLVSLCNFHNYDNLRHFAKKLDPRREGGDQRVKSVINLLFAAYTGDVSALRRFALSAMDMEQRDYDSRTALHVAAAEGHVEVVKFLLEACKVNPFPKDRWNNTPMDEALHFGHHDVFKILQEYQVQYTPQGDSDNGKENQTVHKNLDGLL
#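 Human kidney-isoform GLS in 45 mM KH2PO4 pH 8.2, 0.02% Tween-20, with compound, started with 1mM L-Glutamine (added stock). Glutamate oxidase/HRP/Amplex red coupled fluorescence read at start and after 30 min at RT.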
# GLP1R inv ag: acts as inverse agonist at human GLP-1 receptor. P43220. HEK293 GLP-1R CRE-luciferase, luminescence, 24 h; GLP-1R form is constitutively active. Potency, µM (series often up to 38.3 µM), for inactives: at the top dose activity change, negative = inhibition, actives largely listed as inhibitors. actives 1.6% (n = 410,000). AID 624417; note: % is set by controls: 0 for no effect and ±100 for the full control effect; nearly all actives have a fitted effect of over 55% in size
#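 Readout was luciferase luminescence, measured 12 min after detection reagent at room temperature. Beforehand, GLP-1R reporter HEK293 cells had sat 12 h, then received compounds for 24 hr at 37 deg C.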
# ALOX12 inh: inhibitors of human 12S-lipoxygenase ALOX12; P18054; purified 12hLO, xylenol orange hydroperoxide absorbance; Potency, µM (series often up to 108 µM), without a hit: at the top dose activity change, negative = inhibition, most hits filed as inhibitors; actives 1.1% (n = 580,000); note: % is set by controls: 0 for no effect and ±100 for the full control effect
#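 Purified human 12hLO (150 nM final) in 25 mM Hepes, 0.01% Triton X-100, pH 7.0 was preincubated 15 min at room temperature with compound. Then 40 uM arachidonic acid was added, 30 min. Hydroperoxide was read by Fe-XO absorbance ratio 573/405 nm.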
# GLP-1R agonist: agonists of human GLP-1 receptor. Potency, µM (titrated, usually from 45.6 µM), for the others: at the top dose activation, usual class: activators. P43220. HEK293 GLP-1R CRE-luciferase, luminescence, 4-6 h; cells express a hypersensitive GLP-1R form. actives 0.007% (n = 380,000). AID 624172; note: % of control where 0% means no effect
# An asterisk follows results filed as active; i = inactive; ? = inconclusive; nt = no result given; [ ] = remark or other dose. Calls come from the whole dose curve; as a rule, active = well fitted curve in the direction sought with a large enough effect; inconclusive = small, poorly fitted or top-dose-only effect, or another doubt; inactive = no such curve, though single readings can be large; an effect the other way counts as inactive or inconclusive. Potency is the fitted concentration of half-maximal effect.
SMILES,GRP78 ERSR act,PTHR1 ag,GLS inhibitor,GLP1R inv ag,ALOX12 inh,GLP-1R agonist
COc1cccc(C(=O)N2CCOc3ccc(CN4CCc5ccccc5C4)cc3C2)c1,nt,nt,nt,nt,49%,nt
O=C(Cc1cccs1)Nc1nnc(CCc2ccccc2)s1,-1%,-2%[57.5 µM],-3%,0%,-7%,2%
CCOc1ccc(NC(=O)c2nc(S(=O)(=O)Cc3ccccc3F)ncc2Cl)cc1,-11%,-1%,-4%,11µM*,?,nt
COc1ccccc1C(=O)N1CCC2(CC1)NC(=O)N(Cc1ccc(F)cc1)C2=O,nt,nt,nt,nt,19%,nt
C/C(=N\NC(=S)NC(C)C)c1ccc2c(c1)OCCO2,-1%,-91%,35%,10µM*,?,7%
CC12CC3CC(C)(C1)CC(C(=O)NC1CCCC1)(C3)C2,nt,nt,nt,nt,33%,nt
COC(=O)Nc1ccc(C(=O)NCc2ccccc2)cc1,nt,nt,nt,nt,11%,nt
O=C(O)c1ccc(N2CCCCC2)cc1O,-4%,-1%,9%,-3%,0%,-7%
FC(F)(F)c1cnc(Sc2nnc(-c3ccncc3)n2C2CC2)c(Cl)c1,nt,nt,nt,nt,17%,nt
COc1ccc(NS(=O)(=O)c2ccc(N3CCCC3)c(NC(=S)Nc3ccc(SC(F)F)cc3)c2)cc1,-2%,i,-10%,?,25µM*,8%
O=C(CC12CC3CC(CC(C3)C1)C2)NC(=S)NCc1ccccc1,-4%,i,-6%,-25%,28µM*,-3%
COc1cc(=O)n2c(c1C(=O)Nc1ccc(Br)cc1F)CCCC2,nt,nt,nt,nt,20µM*,nt
COC(=O)[C@@]12CCCCN1[C@H](c1ccc(-c3ccc(F)cc3)c(OC)c1)[C@@H]1C(=O)N(C)C(=O)[C@@H]12,-2%,-13%,6%,10µM*,-3%,-1%
CCCN(Cc1ccccc1)C(=O)CCc1cccs1,nt,nt,nt,nt,-7%,nt
CCn1c(SCC(=O)Nc2cccc(NC(C)=O)c2)nnc1-c1ccco1,-2%,0%,2%,16%,-11%,10%
COc1ccc(NC(=S)NCCSc2ccc(C)cc2)c(OC)c1,0%,i,23%,10µM*,35µM*,3%
CCOCCCNC(=S)NNC(=O)CCn1nc(C)c(Br)c1C,-4%,i,23%,5.6µM*,19%,3%
CCN(c1ccccc1)S(=O)(=O)c1cccc(C(=O)NCC2(N(C)C)CCCCC2)c1,-3%,i,13%,10µM*,476%,-2%
Cc1ccccc1C(=O)N1CCN(c2ccc(NC(=S)NC(=O)c3cccs3)cc2)CC1,-4%,-2%,5%,?,35µM*,0%
O=C(NCc1ccncc1)c1ccccc1Nc1ccccc1,nt,nt,nt,nt,51%,nt
COC(=O)COc1cc(OCC(=O)OC)c2c(-c3ccccc3)cc(=O)oc2c1,5%,-4%,-1%,2%,0%,17%
Cc1c(O)ccc2c(CN3CCC(O)CC3)cc(=O)oc12,nt,nt,nt,nt,13%,nt
CCOc1c(C(=O)OC)sc2ccc(NC(=O)c3ccccc3F)cc12,nt,nt,nt,nt,1%,nt
Oc1ccc(Nc2nc(-c3cccnc3)cs2)cc1,-3%,-7%,5µM*,31%,nt,3%
Cc1cc(N2C(=O)C(O)=C(C(=O)c3cc4ccccc4o3)C2c2ccc(Cl)cc2)no1 (stereo unspecified),1%,-20%,1%,?,40µM*,0%
CC1CCCN(c2ccc(C(=O)O)cc2NS(=O)(=O)c2ccc(Br)s2)C1 (stereo unspecified),nt,nt,nt,nt,5.6µM*,nt
COC(=O)C1=C(C)N(c2cccc(C)c2)C(=S)NC1c1ccc(-n2ccnc2)cc1 (stereo unspecified),nt,nt,nt,nt,40µM*,nt

# Screens from PubChem.
